The text below walks through data of publication PMC7862700, “An all-to-all approach to the identification of sequence-specific readers for epigenetic DNA modifications on cytosine”.

Common to all, as to assay: DAPPL (digital affinity profiling via proximity ligation, sequencing); 10 mM Tris-HCl pH 7.5, 50 mM NaCl, 1 mM DTT, 4% glycerol, room temperature, 30 min; GST-TFs on glutathione beads, 16-mer random dsDNA library, 0.1% formaldehyde crosslink after washing; high values mean tight binding
What all share (conditions): protein: recombinant; tags: N-terminal GST; dsDNA, one strand shown

In one assay the target is T1, FLI1 (Homo sapiens, UniProt Q01543 1-452).
T1 sequence: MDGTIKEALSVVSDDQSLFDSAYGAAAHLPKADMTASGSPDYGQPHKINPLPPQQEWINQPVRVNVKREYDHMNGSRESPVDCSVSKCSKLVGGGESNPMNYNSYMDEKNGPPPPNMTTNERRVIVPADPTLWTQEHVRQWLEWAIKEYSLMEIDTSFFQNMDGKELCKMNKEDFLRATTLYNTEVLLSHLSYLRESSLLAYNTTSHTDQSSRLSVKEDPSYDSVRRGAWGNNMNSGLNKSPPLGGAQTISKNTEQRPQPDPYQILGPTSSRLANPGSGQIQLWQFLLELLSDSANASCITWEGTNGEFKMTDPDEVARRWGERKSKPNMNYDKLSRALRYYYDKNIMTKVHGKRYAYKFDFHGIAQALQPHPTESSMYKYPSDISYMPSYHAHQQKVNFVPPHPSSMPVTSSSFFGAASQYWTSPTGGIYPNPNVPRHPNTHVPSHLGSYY
The procedure, abridged:
(§1)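 After expression in yeast as GST fusions, human transcription factors were bound to glutathione beads, DNA-barcoded and mixed with a tag-only sample. The pools were incubated with 200 nmole of a 16-mer random double-stranded DNA library in Tris/NaCl/DTT/glycerol buffer (30 min, room temperature), washed and crosslinked with 0.1% formaldehyde. Proximity ligation with BsaI/T4 ligase ran for 1 h at 37 °C, before PCR amplification and sequencing on an Illumina NextSeq500. Binding signal is a hexamer's read frequency for a factor divided by its frequency for the tag-only sample.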

A further assay addresses T2, ELK1 (Homo sapiens, UniProt P19419 1-428).
T2 sequence: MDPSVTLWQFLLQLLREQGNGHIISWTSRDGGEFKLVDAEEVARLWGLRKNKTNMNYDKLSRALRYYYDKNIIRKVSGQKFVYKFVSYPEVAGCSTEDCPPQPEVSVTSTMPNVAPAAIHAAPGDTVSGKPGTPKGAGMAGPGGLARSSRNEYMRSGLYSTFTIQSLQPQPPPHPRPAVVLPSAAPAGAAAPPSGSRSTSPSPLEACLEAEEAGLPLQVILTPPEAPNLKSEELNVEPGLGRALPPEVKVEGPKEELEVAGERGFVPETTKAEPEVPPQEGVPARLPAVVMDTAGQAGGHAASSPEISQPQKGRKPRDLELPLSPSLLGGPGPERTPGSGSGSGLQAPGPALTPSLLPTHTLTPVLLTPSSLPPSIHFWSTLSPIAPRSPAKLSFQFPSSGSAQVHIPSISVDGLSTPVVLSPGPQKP
A digest of the protocol: as §1

The target in the next assay is T3, GABPA (Homo sapiens, UniProt Q06546 1-454).
T3 sequence: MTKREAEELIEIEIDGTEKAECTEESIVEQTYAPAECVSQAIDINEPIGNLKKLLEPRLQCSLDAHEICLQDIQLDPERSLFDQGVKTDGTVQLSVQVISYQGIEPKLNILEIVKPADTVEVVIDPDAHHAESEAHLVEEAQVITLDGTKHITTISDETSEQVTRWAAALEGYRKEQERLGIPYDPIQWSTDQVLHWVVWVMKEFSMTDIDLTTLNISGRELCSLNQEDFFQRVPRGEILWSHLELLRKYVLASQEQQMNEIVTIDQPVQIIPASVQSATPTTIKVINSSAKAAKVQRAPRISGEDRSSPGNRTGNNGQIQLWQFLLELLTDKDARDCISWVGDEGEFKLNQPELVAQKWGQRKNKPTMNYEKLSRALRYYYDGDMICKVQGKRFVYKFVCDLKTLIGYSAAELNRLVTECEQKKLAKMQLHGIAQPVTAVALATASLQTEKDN
A digest of the protocol:
as §1

For the next assay, the target named is T4, ERG (Homo sapiens, UniProt P11308 1-479).
T4 sequence: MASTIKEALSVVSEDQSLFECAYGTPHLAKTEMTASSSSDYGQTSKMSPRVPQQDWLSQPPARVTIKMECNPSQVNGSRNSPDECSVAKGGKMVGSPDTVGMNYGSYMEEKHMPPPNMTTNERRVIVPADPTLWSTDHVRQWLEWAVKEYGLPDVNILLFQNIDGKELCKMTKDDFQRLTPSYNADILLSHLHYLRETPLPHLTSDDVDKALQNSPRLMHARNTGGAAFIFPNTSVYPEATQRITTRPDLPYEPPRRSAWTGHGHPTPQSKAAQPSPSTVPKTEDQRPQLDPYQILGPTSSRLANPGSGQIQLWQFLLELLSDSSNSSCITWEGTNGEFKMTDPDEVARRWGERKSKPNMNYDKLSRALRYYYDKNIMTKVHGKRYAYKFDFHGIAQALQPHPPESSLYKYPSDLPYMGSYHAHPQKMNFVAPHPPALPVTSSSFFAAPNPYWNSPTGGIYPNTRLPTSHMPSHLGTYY
The procedure, abridged: as §1

For another assay, the target named is ELF1 (Homo sapiens, UniProt P32519 1-619). The procedure, abridged:
as §1

In the next assay the target is T5, EHF (Homo sapiens, UniProt Q9NZC4 1-300).
T5 sequence: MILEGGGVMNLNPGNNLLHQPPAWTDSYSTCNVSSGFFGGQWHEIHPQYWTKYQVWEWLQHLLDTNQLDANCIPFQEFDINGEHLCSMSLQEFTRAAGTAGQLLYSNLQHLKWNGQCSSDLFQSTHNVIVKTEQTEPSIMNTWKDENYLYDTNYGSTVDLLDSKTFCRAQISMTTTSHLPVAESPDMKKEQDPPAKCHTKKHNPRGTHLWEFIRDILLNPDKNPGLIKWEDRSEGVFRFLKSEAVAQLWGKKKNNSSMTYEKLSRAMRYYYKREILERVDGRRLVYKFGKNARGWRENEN
The procedure, abridged:
as §1

Another assay deals with SPI1 (Homo sapiens, UniProt P17947 1-270). The procedure, abridged: as §1
The target in the next assay is SPIB (Homo sapiens, UniProt Q01892 1-262). The procedure, abridged:
as §1

The next assay deals with T6, ELK3 (Homo sapiens, UniProt P41970 1-407).
T6 sequence: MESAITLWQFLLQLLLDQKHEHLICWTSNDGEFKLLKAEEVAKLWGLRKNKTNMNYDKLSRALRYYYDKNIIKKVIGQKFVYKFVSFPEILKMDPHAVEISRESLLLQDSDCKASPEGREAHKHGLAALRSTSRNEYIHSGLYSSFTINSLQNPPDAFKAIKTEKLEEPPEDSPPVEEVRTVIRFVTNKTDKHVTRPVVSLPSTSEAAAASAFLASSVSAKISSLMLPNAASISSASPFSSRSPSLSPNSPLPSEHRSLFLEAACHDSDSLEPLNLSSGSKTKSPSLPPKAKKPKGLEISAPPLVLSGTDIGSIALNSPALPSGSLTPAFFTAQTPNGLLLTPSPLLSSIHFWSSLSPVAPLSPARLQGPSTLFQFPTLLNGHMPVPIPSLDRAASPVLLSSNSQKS
The procedure, abridged: as §1

ELF1, sequence (P32519 whole entry): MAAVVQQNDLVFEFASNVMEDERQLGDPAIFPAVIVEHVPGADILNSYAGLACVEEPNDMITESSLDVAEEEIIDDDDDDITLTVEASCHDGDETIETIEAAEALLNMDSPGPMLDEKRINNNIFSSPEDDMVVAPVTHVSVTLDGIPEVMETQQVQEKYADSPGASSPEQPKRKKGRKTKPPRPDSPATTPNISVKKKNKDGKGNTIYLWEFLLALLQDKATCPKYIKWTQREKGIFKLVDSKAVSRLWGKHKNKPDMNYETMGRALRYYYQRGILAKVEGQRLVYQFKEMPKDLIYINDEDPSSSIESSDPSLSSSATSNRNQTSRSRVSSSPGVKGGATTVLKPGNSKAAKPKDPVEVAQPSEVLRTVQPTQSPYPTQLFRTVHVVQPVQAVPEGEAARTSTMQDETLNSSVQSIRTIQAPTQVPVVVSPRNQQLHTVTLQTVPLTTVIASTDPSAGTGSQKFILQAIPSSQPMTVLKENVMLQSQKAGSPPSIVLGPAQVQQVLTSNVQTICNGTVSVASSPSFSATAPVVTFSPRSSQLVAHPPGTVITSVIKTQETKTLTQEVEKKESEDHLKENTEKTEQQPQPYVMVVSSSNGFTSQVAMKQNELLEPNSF
SPIB, sequence (Q01892 whole entry): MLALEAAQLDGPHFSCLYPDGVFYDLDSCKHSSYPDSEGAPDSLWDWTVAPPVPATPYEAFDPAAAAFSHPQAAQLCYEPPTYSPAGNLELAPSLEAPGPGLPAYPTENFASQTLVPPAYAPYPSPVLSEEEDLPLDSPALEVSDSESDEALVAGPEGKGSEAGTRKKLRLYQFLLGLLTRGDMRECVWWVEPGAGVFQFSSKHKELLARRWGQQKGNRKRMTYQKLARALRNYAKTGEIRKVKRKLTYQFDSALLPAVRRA

For ATTGGG, the binding signal in the assay with FLI1 was 1.23 fold enrichment (6-mer frequency, TF over GST control); with ELK1, 1.24 fold enrichment (6-mer frequency, TF over GST control); with GABPA, 1.33 fold enrichment (6-mer frequency, TF over GST control); in the assay with ERG, 1.13 fold enrichment (6-mer frequency, TF over GST control); with ELF1 it was 1.21 fold enrichment (6-mer frequency, TF over GST control); with EHF, 1.24 fold enrichment (6-mer frequency, TF over GST control). The binding signal is 1.25 fold enrichment (6-mer frequency, TF over GST control) in the assay with SPI1; 1.26 fold enrichment (6-mer frequency, TF over GST control) with SPIB; 1.17 fold enrichment (6-mer frequency, TF over GST control) with ELK3.
